According to PubChem BioAssay (EPA / NIEHS):
Calls of active or inactive are those of the source. The calls were made as follows: active = hit-call score of the fitted dose curve at least 0.9, where 1 is the maximum; inactive = score below 0.9.

These compounds were tested on Insulin-like growth factor-binding protein 1 (IGFBP1), IGFBP1 (gene 3484) (assay: LTEA_HepaRG_IGFBP1: Life Technologies and Expression Analysis (LTEA) Assay for Insulin-like growth factor-binding protein 1 (IGFBP1) using HepaRG (AID 2283508)). Details: mRNA level, 48 h; actives raise or lower the signal.
Summary of the method: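 HepaRG, 48 h, 8 conc. (max 100 uM, half-log), duplicates, 0.5% DMSO. Readout: TaqMan qRT-PCR, ACTB/GAPDH/POLR2A normalisation. Fit: bidirectional vs DMSO.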

| Compound | outcome | AC50 |
| --- | --- | --- |
| Cc1ccccc1O | inactive | – |
| O=NN(c1ccccc1)c1ccccc1 | inactive | – |
| Cc1ccccc1CO[C@@H]1C[C@@]2(C(C)C)CC[C@]1(C)O2 | inactive | – |
| CCC(C)(CC)c1cc(NC(=O)c2c(OC)cccc2OC)on1 | – | 50 µM (active) |
| CCOCCOC(C)=O | inactive | – |
| CC1=C2C[C@H]3[C@@H](CC=C4C[C@@H](O)CC[C@@]43C)[C@@H]2CC[C@]12O[C@@H]1C[C@H](C)CN[C@H]1[C@H]2C | inactive | – |
| Cc1ccccc1[N+](=O)[O-] | inactive | – |
| CC(c1ccc(O)cc1)(c1ccc(O)cc1)c1ccc(O)cc1 | – | 18.8 µM (active) |
| Cc1cccc([N+](=O)[O-])c1 | inactive | – |
| CO/C=C(/C(=O)OC)c1ccccc1COc1cccc(C(F)(F)F)n1 | – | 8.19 µM (active) |
| C[C@]12CCC(=O)C=C1CC[C@@H]1[C@@H]2CC[C@]2(C)C(=O)CC[C@@H]12 | inactive | – |
| Cc1ccc(O)c(C)c1 | inactive | – |
| CN(C)CCO | inactive | – |
| O=C(O)C(F)(F)C(F)(F)C(F)(F)C(F)(F)C(F)(F)C(F)(F)C(F)(F)C(F)(F)C(F)(F)F | – | 27.9 µM (active) |
| CN(C)c1nc(=O)n(C2CCCCC2)c(=O)n1C | inactive | – |
| CCOP(=S)(OCC)SCSC(C)(C)C | inactive | – |
| Oc1c(Cl)c(Cl)c(Cl)c(Cl)c1Cl | – | 7.05 µM (active) |
| ClC1=C(Cl)[C@]2(Cl)[C@@H]3[C@@H]4C[C@@H]([C@H]5O[C@@H]45)[C@@H]3[C@@]1(Cl)C2(Cl)Cl | inactive | – |
| O=S(=O)(O)C(F)(F)C(F)(F)C(F)(F)C(F)(F)F | inactive | – |
| CCC(C)c1cc([N+](=O)[O-])cc([N+](=O)[O-])c1O (stereo not given) | – | 4.09 µM (active) |
